# Screening results (PubChem BioAssay)
# D1 antagonist = Antagonist of Human D 1 Dopamine Receptor: qHTS. activity change, negative = inhibition, % at 10 µM. D(1A) dopamine receptor (Homo sapiens), P21728. HEK293 TREx D1 cells, calcium flux, dopamine EC80; active compounds read low. hit rate 3.2% among 360,000; in the data active means activity change below about -30%
# Target sequence (P21728 whole entry, looked up): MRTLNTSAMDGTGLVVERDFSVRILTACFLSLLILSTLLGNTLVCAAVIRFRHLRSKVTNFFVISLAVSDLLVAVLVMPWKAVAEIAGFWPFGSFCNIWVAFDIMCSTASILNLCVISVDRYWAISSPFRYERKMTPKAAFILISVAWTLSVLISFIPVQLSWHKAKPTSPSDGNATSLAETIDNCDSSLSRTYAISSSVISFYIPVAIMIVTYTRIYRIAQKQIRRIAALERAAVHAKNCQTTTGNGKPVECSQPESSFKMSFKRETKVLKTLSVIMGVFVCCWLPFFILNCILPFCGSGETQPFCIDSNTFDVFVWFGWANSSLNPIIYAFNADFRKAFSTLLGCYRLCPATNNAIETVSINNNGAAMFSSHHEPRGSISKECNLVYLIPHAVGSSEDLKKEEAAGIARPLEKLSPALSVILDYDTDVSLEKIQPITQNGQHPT
#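 Inducible Hek293 Trex D1 cells (tetracycline, overnight, 30 C). Calcium dye 30–90 min RT. Antagonist mode: EC80 dopamine added after 180 s compound read.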
# TRHR agonist = qHTS for Small Molecule Agonists and Allosteric Enhancers of Human TRH Receptor: Primary Screen for Agonists; Thyrotropin-releasing hormone receptor (Homo sapiens), P34981; TRHR cells, calcium flux fluo-8, FDSS agonist mode; activation, % at 2 µM; hit rate 0.18% among 360,000; AID 493084, 2011
#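 Agonist-mode FDSS calcium read (Ex 480/Em 530, 1 s cycles) in 1536-well TRHR cells with fluo-8 dye, after 10-cycle baseline and 23 nL compound addition; TRH at EC20 (10 nM final) added afterwards for the enhancer phase.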
# D1 potentiator = Potentiators of Human D1 Dopamine Receptor: qHTS; potentiation, % at 10 µM; AID 504651, 2011; HEK293 TREx D1 cells, calcium flux, dopamine EC20 potentiation; D(1A) dopamine receptor (Homo sapiens), P21728; hit rate 0.036% among 360,000; in the data active means potentiation above about 30%
# TRHR enhancer = qHTS for Small Molecule Agonists and Allosteric Enhancers of Human TRH Receptor: Primary Screen for Enhancers; Thyrotropin-releasing hormone receptor (Homo sapiens), P34981; TRHR cells, fluo-8 calcium fluorescence, EC20 TRH enhancement; enhancement, % at 2 µM; hit rate 0.66% among 360,000; AID 493056, 2011; in the data active means enhancement above about 30%
#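 TRHR-expressing cells loaded with fluo-8 calcium dye were read kinetically (ex 480/em 530) during compound addition, then stimulated with an EC20 of TRH (10 nM final). Enhancement of the Gq-mediated intracellular calcium response was scored.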
# D1 ag = Allosteric Agonists of the Human D1 Dopamine Receptor: qHTS; hit rate 1% among 360,000; HEK293 T-REx D1 cells, calcium flux, agonist mode; activation, % at 2 µM
#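 Inducible HEK293 T-REx D1 cells, force-coupled to calcium signalling, were plated at 4000 cells/well with tetracycline and held overnight at 30 C. After no-wash calcium dye loading, compound-evoked calcium rise over 180 s flagged agonists.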
# Hits are given with their value; n = inactive; x = no result shown. Only some compounds are listed: those with a hit (about 4.7% of all), similar ones and a draw of the others. Unless noted, no stated cut-off is given here; in the data, active means activation above about 30%; inactive means the rest.
SMILES,D1 antagonist,TRHR agonist,D1 potentiator,TRHR enhancer,D1 ag
CCCOc1ccc(CSC2=NCCN2)cc1[N+](=O)[O-],n,n,n,n,n
COc1cc(/C=C(/C#N)C(=O)c2c(C)[nH]c3ccccc23)ccc1OCC#N,n,n,n,n,n
COc1ccc(N2CCN(CCCNC(=O)Nc3ccccc3)CC2)cc1,n,n,n,n,n
Cc1ccc(NC(=O)NCCc2c(C)nn(C)c2C)cc1Cl,n,n,n,n,n
O=C(Cn1nnnc1-c1ccccc1F)Nc1ccc(F)c(F)c1,n,n,n,n,n
Cc1cc(C)cc(NCc2cc(=O)oc3cc(-c4ccccc4)c(O)cc23)c1,n,n,n,n,n
c1ccc(C2=NN(c3ccccc3)CC2)cc1,n,n,n,n,n
C=Cc1ccc(Cn2ccn(-c3ccc(F)c(F)c3)c(=O)c2=O)cc1,n,n,n,n,n
CC(=O)Cc1nsc(NC(=O)c2ccc(-c3ccc(Cl)cc3Cl)o2)n1,-31,n,n,n,n
Cc1cccc(NC(=O)CCCSc2nc3ccccc3[nH]2)c1,n,n,n,n,n
Cc1ccc(-c2cn3c4c(=O)n(C)c(=O)n(C)c4nc3n2-c2cccc(Cl)c2)cc1,n,n,n,n,n
O=C(NCc1cccnc1)C(=O)NCC(c1cccnc1)N1CCN(c2ccc(F)cc2)CC1 (stereo unspecified),n,n,n,n,n
Cc1cc(=O)n2nc(N(C)CC(=O)NCc3ccc(Cl)cc3)sc2n1,n,n,n,n,n
CC1CCCC(NC(=O)COC(=O)COc2ccc(Cl)cc2)C1C (stereo unspecified),n,n,n,n,n
Cn1nnnc1SCC(=O)c1cccs1,n,n,n,n,n
Cc1ccc(N/N=C(\C#N)C(N)=S)c(C)c1,-34.9,n,n,n,37.0
COc1ccc(OC)c(NC(=O)CN(c2ccc(C)cc2)S(=O)(=O)c2c(C)n[nH]c2C)c1,n,n,n,n,n
COc1ccc(CNC(=O)CCSc2ccc(F)cc2)cc1OC,-40,n,n,n,n
O=C(/C=C/c1ccccc1)NC1CC2CCCC(C1)N2Cc1ccccc1 (stereo unspecified),-96,n,n,n,n
O=C(NCCCN1CCN(c2cccc(Cl)c2)CC1)C1CCC(=O)N1Cc1ccccc1Cl (stereo unspecified),-38,n,n,n,n
C/C(=N\Nc1ccccc1[N+](=O)[O-])c1ccc(N2CCOCC2)cc1,n,n,n,n,n
COc1ccccc1NC(=O)c1ccc(NC(=O)COC(=O)C2CC2C)cc1 (stereo unspecified),-43,n,n,n,n
CCc1c(C)c2cc(Cl)c(O)c(CN(CC)CC)c2oc1=O,n,n,n,38.1,n
Oc1ccc(/C=N/Nc2nc(N3CCCCCC3)nc(N3CCCCCC3)n2)c(O)c1,-41,n,n,n,n
Cc1ccc(CN(Cc2ccccc2)C(=S)NCC(=O)NCc2cccnc2)o1,-47.5,n,n,n,n
SMILES,D1 antagonist,TRHR agonist,D1 potentiator,TRHR enhancer,D1 ag
COc1ccc(NC(=O)c2cc(OC)c(OC)c(OC)c2Br)cc1OC,n,n,n,39.1,n
O=C(O)c1ccc(CSc2nc(-c3ccc(Cl)cc3)cc(C(F)(F)F)n2)cc1,n,n,n,n,36.6
Cc1ccc(N(CC(=O)NCCc2ccc(Cl)cc2)S(=O)(=O)N(C)C)cc1,n,n,n,n,n
CCOc1ccc(N=C2NC(=O)S/C2=C\c2ccc(N(C)C)cc2)cc1,n,n,n,n,81
O=C(c1ccc([N+](=O)[O-])o1)N1CCN(c2nc3c(Cl)cccc3s2)CC1,-34.0,n,n,n,n
CCn1ccc2cc(S(=O)(=O)N3CCC(C(=O)NCCc4ccc(SC)cc4)CC3)ccc21,n,n,n,n,n
Cc1c(C(=O)N(C)C)sc2c1c(=O)n(-c1ccc(Cl)c(Cl)c1)c(=O)n2CC(=O)C(C)(C)C,n,n,n,n,n
CC(C)c1ccc(NC(=O)[C@H]2O[C@@H]3OC(C)(C)O[C@@H]3[C@H]3OC(C)(C)O[C@H]32)cc1,n,n,n,n,n
COc1cc(OC)c(NC(c2nnc(-c3ccccc3)o2)c2ccc(F)cc2Cl)cc1Cl (stereo unspecified),n,n,n,n,n
C=CCSC1=N/C(=C\c2cccnc2)C(=O)N1c1ccc(OC)cc1,-54,n,n,n,n
CC1=C(C(=O)OC2CCCCCC2)C(c2ccc(C)o2)C2=C(CCCC2=O)N1 (stereo unspecified),-32.9,n,n,n,n
Cc1ccc(-c2cc(C(=O)N3CCN(S(=O)(=O)c4ccc(Br)cc4)CC3)[nH]n2)cc1C,n,n,n,n,n
O=C(NCCc1cccs1)C1CCC(=O)N(CCc2cccc(F)c2)C1 (stereo unspecified),n,n,n,n,n
COc1ccc(NC2=C(c3ccc(OC)cc3)C(=O)c3ccccc32)cc1,n,n,n,n,n
Cc1ccc(C)c(NC(=O)CCS(=O)(=O)c2cccc3nsnc23)c1,n,n,n,n,n
CC1Cc2cc(S(=O)(=O)N3CCN(c4ccccc4F)CC3)ccc2N1C(=O)C1CCC1 (stereo unspecified),n,n,n,n,n
COC(=O)c1c(C)sc(-c2c(-c3cccc(Cl)c3)[nH]c3c2c(=O)[nH]c(=O)n3C)c1O,n,36.4,n,n,62.2
O=C(CNC(=O)c1ccccc1)N[C@@H](C(=O)Nc1cc(C(F)(F)F)ccc1Cl)c1ccccc1,n,n,n,n,n
COc1ccc(S(=O)(=O)c2nnn(-c3cc(Cl)c(OC)cc3OC)c2C)cc1,n,n,n,n,61.1
COc1ccc(OC)c(N=CC2=C(O)CC(C)(C)CC2=O)c1,n,n,n,n,n
Cn1cc(CN2CCC(C(=O)Nc3cccc(-c4cscn4)c3)CC2)cn1,-49,n,n,n,n
CCOC(=O)N1CCN(C(=O)CNS(=O)(=O)c2cccs2)CC1,n,n,n,n,n
CC(C)CCOc1ccccc1Cn1c(=O)sc2ccccc21,n,n,n,n,34.8
CCOc1cc(CNC(=O)c2ccc3c(c2)N(C)C(=O)C2CCCCN32)cc(OCC)c1OCC (stereo unspecified),n,n,n,n,n
O=C(CCN1CCN(Cc2ccccc2)CC1)NNC(=O)Nc1cccc(Cl)c1,n,n,n,n,n
Cc1ccc2nc(Cc3ccc(N)cc3)oc2c1,-31,n,n,n,n
Cc1cc(C)cc(-n2ccn3c(CC(C)(C)CC(=O)O)nnc3c2=O)c1,n,n,n,n,n
COc1ccc(C2C=C(c3ccc(Cl)c(Cl)c3)Nc3ncnn32)cc1 (stereo unspecified),n,n,n,n,48
Cc1ccc(C)c(CSc2nnc(C)n3c2cc2sccc23)c1,n,n,n,n,n
